TDP1 cell noCPT – qHTS for Inhibitors of human tyrosyl-DNA phosphodiesterase 1 (TDP1): qHTS in cells in absence of CPT | AID 686978, 2013 | Potency, µM (titrated, usually from 46.2 µM), inactives show at the top dose activity change, negative = growth inhibition, actives largely listed as inhibitors | hit rate 15% among 420,000 | DT40 Tdp1-/- hTDP1 cells, no CPT, ATP luminescence, 48 h; note: % is set by controls: 0 for no effect and ±100 for the full control effect; nearly all actives have a fitted effect of over 55% in size
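No-CPT arm: Tdp1-/-;hTDP1 DT40 cells (400/well) plus compounds, incubated ≥48 hr at 37 °C. Readout CellTiter-Glo luminescence.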
HepG2 viability – qHTS for Inhibitors of TGF-b: Cytotox Counterscreen; HepG2 CAGA-GFP viability, ATP luminescence, 18 h; hit rate 0.76% among 410,000; AID 588856, 2011; Potency, µM (highest dose often 46.1 µM), without a hit: top-dose activity change, negative = cytotoxicity, actives largely listed as cytotoxic
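CellTiter-Glo luminescence gave cytotoxicity after 18 hours at 37 degrees C. The cells were HepG2 CAGA-GFP in 1% FBS DMEM, stimulated with 500 pg/mL TGF-beta after compound addition. %Activity was normalised to no-cell wells (complete cell-killing) and DMSO (no toxicity), and curves were fitted and classified.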
S2 tox – Viability Counterscreen for Primary qHTS for Inhibitors of ATXN expression; Potency, µM (top dose mostly 56.7 µM), usual class: cytotoxic; S2 cells (HEK-293 line with an ATXN2-luciferase reporter) viability, CellTiter-Fluor protease fluorescence, 24 h; hit rate 0.49% among 400,000; note: nearly all actives have a fitted effect of over 40% in size
TGFb SMAD3 inh – qHTS for Inhibitors of TGF-b; HepG2 CAGA-GFP TGF-b/SMAD3 reporter, GFP fluorescence, 18 h; TGF-beta stimulated, 500 pg/mL final; Potency, µM (series often up to 46.1 µM), for inactives: at the top dose activity, negative = inhibition, actives largely listed as inhibitors; hit rate 1.2% among 410,000; AID 588855, 2011; note: % is set by controls: 0 for no effect and ±100 for the full control effect; nearly all actives have a fitted effect of over 65% in size
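Inhibition of TGF-beta-driven CAGA-GFP reporter expression in HEPG2 cells is measured by cellular GFP fluorescence after 18 h stimulation with 500 pg/mL recombinant TGF-beta in 1% FBS medium at 37 degrees C.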
DT40 TDP1 CPT – qHTS for Inhibitors of human tyrosyl-DNA phosphodiesterase 1 (TDP1): qHTS in cells in presence of CPT; chicken DT40 Tdp1-/-;hTDP1 cells + 20 nM CPT, ATP luminescence, 48 h; Potency, µM (titrated, usually from 46.2 µM), without a hit: top-dose activity change, negative = growth inhibition, usual class: inhibitors; hit rate 12% among 420,000; AID 686979, 2013; note: % is set by controls: 0 for no effect and ±100 for the full control effect; nearly all actives have a fitted effect of over 55% in size
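Cell growth measured by CellTiter-Glo luminescence after a minimum 48 h, 37 C compound exposure with 20 nM CPT in Tdp1-knockout DT40 cells stably expressing hTDP1, seeded 400/well; qHTS titration format.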
ATXN2 expr inh – Primary qHTS for Inhibitors of ATXN expression. AID 1745845, 2022. hit rate 0.72% among 360,000. Potency, µM (series often up to 57 µM), inactives show at the top dose activity change, negative = inhibition, actives largely listed as inhibitors. HEK-293 ATXN2-luciferase reporter, luminescence, 24 h; note: % is set by controls: 0 for no effect and ±100 for the full control effect; nearly all actives have a fitted effect of over 55% in size
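qHTS (up to 57 uM final) was run with 24 h compound exposure of reporter cells at 37 °C. Each well was multiplexed: SteadyGlo luminescence measured ATXN2-luciferase expression after a fluorogenic Gly-Phe-AFC viability readout (25 uM final).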
An asterisk follows results filed as active; i = inactive; ? = inconclusive; nt = no result given. This is a sample that favours compounds with a hit; in the whole collection about 17% have one here. Calls come from the whole dose curve; as a rule, active = well fitted curve in the direction sought with a large enough effect; inconclusive = small, poorly fitted or top-dose-only effect, or another doubt; inactive = no such curve, though single readings can be large; an effect the other way counts as inactive or inconclusive. Potency is the fitted concentration of half-maximal effect.

SMILES	TDP1 cell noCPT	HepG2 viability	S2 tox	TGFb SMAD3 inh	DT40 TDP1 CPT	ATXN2 expr inh
CC(CCN1C(Nc2ccccc2)=NC[C@@H]1Cc1ccccc1)c1ccccc1 (stereo partly drawn)	18µM*	-19%	?	-1%	?	-22%
Cc1cc(C)cc(NC(=O)N2CCC3(CC2)Oc2ccccc2C(=O)N3Cc2ccccc2F)c1	?	0%	nt	nt	?	nt
O=C(OCCN(C1=NS(=O)(=O)c2ccccc21)c1ccccc1Cl)c1ccc(Cl)cc1	?	-33%	i	?	18µM*	-30%
Clc1cccc(N2CCN(CCCN3CCN(c4ccccc4)CC3)CC2)c1	?	-19%	?	0%	26µM*	?
Cc1cc(C(=O)CSc2nnnn2C)c(C)n1CCc1ccc(F)cc1	-6%	-3%	i	-7%	4%	1%
CCn1c2c(c3cc(OCC(C)C)ccc31)CCCC2=O	21µM*	-20%	i	-15%	16µM*	?
CCCC(=O)N1CCN(c2ccc(NC(=S)NC(=O)c3cccc(C)c3)cc2)CC1	23µM*	9%	?	0%	?	?

From PubChem BioAssay
